Measurements: PubChem BioAssay AID624141 (Broad Institute, 2012)
The campaign covered roughly 17,000 compounds. About 260 (1.5%) were called active.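 The calls were made as follows: active = spot fluorescence over background with P-value below 7% in all four replicate spots, showing protein binding; inactive = the rest.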 This excerpt belongs to a sample that is enriched for actives.

Molecular target: Myc proto-oncogene protein (Homo sapiens) (UniProt P01106)
Experiment: binders of human c-Myc, primary screen, biochemical, small molecule microarray, anti-His fluorescence (AID 624141)
Conditions: His-c-Myc binding

Sequence of Myc proto-oncogene protein (Homo sapiens) (P01106 whole entry, looked up): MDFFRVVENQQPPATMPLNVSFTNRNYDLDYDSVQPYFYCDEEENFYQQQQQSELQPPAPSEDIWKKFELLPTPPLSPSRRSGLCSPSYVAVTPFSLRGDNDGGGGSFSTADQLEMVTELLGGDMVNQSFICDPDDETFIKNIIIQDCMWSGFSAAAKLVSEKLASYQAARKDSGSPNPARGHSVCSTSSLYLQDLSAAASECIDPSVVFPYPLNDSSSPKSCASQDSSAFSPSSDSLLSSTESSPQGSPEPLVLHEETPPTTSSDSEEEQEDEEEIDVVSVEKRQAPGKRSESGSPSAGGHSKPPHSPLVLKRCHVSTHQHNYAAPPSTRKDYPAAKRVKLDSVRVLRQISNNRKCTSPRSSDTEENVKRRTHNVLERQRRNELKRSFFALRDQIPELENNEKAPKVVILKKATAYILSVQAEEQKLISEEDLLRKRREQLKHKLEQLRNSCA

Row | Structure (SMILES) | outcome
1 | Cc1noc(C)c1S(=O)(=O)Nc1ccc2c(c1)C(=O)N([C@H](C)CO)C[C@@H](C)[C@@H](CN(C)Cc1ccccc1)OCCCC[C@@H](C)O2 | inactive
2 | C[C@@H]1CCCCO[C@@H](CN(C)C(=O)Nc2ccccc2)[C@@H](C)CN([C@H](C)CO)C(=O)c2cc(NC(=O)Nc3ccc(F)cc3)ccc2O1 | inactive
3 | C[C@H](CO)N1C[C@H](C)[C@H](CN(C)C(=O)Nc2ccc(C(F)(F)F)cc2)Oc2ccc(NC(=O)Nc3ccccc3)cc2C1=O | inactive
4 | C[C@@H]1CN([C@H](C)CO)C(=O)c2cc(N(C)C)ccc2O[C@@H]1CN(C)S(=O)(=O)c1cn(C)cn1 | inactive
5 | C[C@@H]1CN([C@@H](C)CO)C(=O)c2cccc(NC(=O)Nc3ccc(F)cc3)c2O[C@@H]1CN(C)Cc1ccc(C(=O)O)cc1 | inactive
6 | O=C(NCC1CCCO1)c1ccc(NC(=O)c2cc(-n3cnnc3)ccc2Cl)cc1 (centres undefined) | inactive
7 | CC(=O)Nc1sccc1C(=O)NCc1ccco1 | inactive
8 | COC(=O)Cc1csc(Nc2c(C)n(C)n(-c3ccccc3)c2=O)n1 | inactive
9 | Cc1c(NC(=O)/C(C#N)=C/c2ccccc2Cl)c(=O)n(-c2ccccc2)n1C | inactive
10 | C[C@H](CO)N1C[C@H](C)[C@@H](CN(C)C(=O)Nc2cccc3ccccc23)OCCCC[C@H](C)Oc2ccc(N(C)C)cc2C1=O | active
11 | C[C@@H]1CCCCO[C@H](CN(C)C(=O)CCC(F)(F)F)[C@H](C)CN([C@H](C)CO)C(=O)c2cc(NS(C)(=O)=O)ccc2O1 | inactive
12 | COc1cc(O[C@@H]2O[C@H](CO[C@H]3OC[C@](O)(COC(=O)c4ccc(O)c(OC)c4)[C@H]3O)[C@@H](O)[C@H](O)[C@H]2O)ccc1O | inactive
13 | C=C1C[C@@]23CC[C@@H]4[C@](C)(CO)CCC[C@@]4(C)[C@@H]2CC[C@@H]1C3 | inactive
14 | C[C@@H]1CCCCO[C@H](CN(C)C(=O)C2CCCCC2)[C@@H](C)CN([C@@H](C)CO)C(=O)c2cc(NC(=O)Nc3ccccc3)ccc2O1 | active
15 | C[C@@H]1CN([C@@H](C)CO)C(=O)CCCn2cc(nn2)CO[C@H]1CN(C)C(=O)Nc1ccc(N2CCCCC2)cc1 | inactive
16 | C[C@@H]1CCCCO[C@@H](CN(C)Cc2ccc(C(=O)O)cc2)[C@H](C)CN([C@H](C)CO)C(=O)c2cc(NC(=O)Nc3ccc(F)cc3)ccc2O1 | inactive
17 | COc1ccccc1N(CC(=O)N1CCCCC1)S(C)(=O)=O | inactive
18 | NC(=O)NCC#Cc1ccc2c(c1)[C@]1(C(=O)N2)[C@H](C(=O)Nc2nc3ccccc3s2)[C@H]2C(=O)O[C@H](c3ccccc3)[C@H](c3ccccc3)N2[C@@H]1c1ccc(OCCO)cc1 | inactive
19 | CC(=O)Nc1ccc(C(=O)CSc2nnc(C)s2)cc1 | inactive
20 | COC(=O)COc1c(Sc2ccc([N+](=O)[O-])cc2)c(C)nn1-c1ccccc1 | inactive
21 | Cc1cc(OCC(=O)Nc2ccccc2C(N)=O)cc(C)c1Br | inactive
22 | C[C@H](CO)N1C[C@H](C)[C@@H](CN(C)S(=O)(=O)c2cccs2)Oc2ccc(NC(=O)Nc3cccc4ccccc34)cc2CC1=O | inactive
23 | Cc1nnc(SCc2cc(=O)[nH]c(N3CCN(Cc4ccccc4)CC3)n2)s1 | inactive

Row | Structure (SMILES) | outcome
24 | CNC[C@@H]1Oc2ccc(NC(=O)CCC(F)(F)F)cc2C(=O)N([C@@H](C)CO)C[C@@H]1C | inactive
25 | COc1ccc(S(=O)(=O)Nc2cccc3c2O[C@H](CN(C)Cc2ccc4c(c2)OCO4)[C@H](C)CN([C@@H](C)CO)C3=O)cc1 | inactive
26 | COc1ccc(NC(=O)N(C)C[C@@H]2OCCCC[C@H](C)Oc3ccc(NC(=O)c4ccccc4)cc3C(=O)N([C@H](C)CO)C[C@H]2C)cc1 | inactive
27 | OC[C@@]1(O)CO[C@H](OC[C@H]2O[C@@H](OC(CCCCc3ccc(O)cc3)CCc3ccc(O)cc3)[C@H](O[C@H]3OC[C@](O)(CO)[C@H]3O)[C@@H](O)[C@@H]2O)[C@@H]1O (some centres undefined) | inactive
28 | Cc1cc2nc(-c3ccc(NC(=O)COc4ccccc4[N+](=O)[O-])cc3)oc2cc1C | inactive
29 | COc1cccc(NC(=O)c2cc([N+](=O)[O-])ccc2NC(=O)CN2CCCCCC2)c1 | inactive
30 | CC(C)NC(=O)Nc1ccc2c(c1)C(=O)N([C@@H](C)CO)C[C@@H](C)[C@H](CN(C)C(=O)Cc1ccccc1)OCCCC[C@H](C)O2 | inactive
31 | C/C=C(\C)C(=O)O[C@H]1C=CC(=O)O[C@H]1/C=C/[C@H](O)[C@H](C)O | inactive
32 | COc1ccc(S(=O)(=O)N(C)C[C@@H]2Oc3ccc(NC(=O)Nc4cccc5ccccc45)cc3C(=O)N([C@H](C)CO)C[C@H]2C)cc1 | inactive
33 | Cc1noc(C)c1S(=O)(=O)Nc1ccc2c(c1)C(=O)N([C@@H](C)CO)C[C@@H](C)[C@H](CN(C)C(=O)NC(C)C)OCCCC[C@@H](C)O2 | active
34 | COc1cc(CN2CCN(CCO)CC2)c([N+](=O)[O-])cc1OC | inactive
35 | C[C@@H]1CN([C@@H](C)CO)C(=O)c2cc(NS(C)(=O)=O)ccc2O[C@H]1CN(C)C(=O)Nc1ccc(F)cc1 | inactive
36 | O=C(O)c1cccc(S(=O)(=O)Nc2ccc(O)cc2Sc2nc3ccccc3s2)c1 | inactive
37 | Cc1noc(C)c1S(=O)(=O)Nc1ccc2c(c1)C(=O)N([C@H](C)CO)C[C@H](C)[C@@H](CN(C)C(=O)CCC(F)(F)F)OCCCC[C@H](C)O2 | inactive
38 | COc1ccc(C[C@H]2COC(=O)[C@@H]2Cc2ccc(O[C@@H]3O[C@H](CO)[C@@H](O)[C@H](O)[C@H]3O)c(OC)c2)cc1OC | inactive
39 | C=C(C(=O)O)C1CCC2(C)CCC(=O)C(C)=C2C1 (centres undefined) | inactive
40 | C[C@H](CO)N1C[C@H](C)[C@@H](CN(C)S(=O)(=O)c2ccc(Oc3ccccc3)cc2)OCc2cn(nn2)CCCC1=O | inactive
41 | Cc1noc(C)c1S(=O)(=O)Nc1ccc2c(c1)C(=O)N([C@@H](C)CO)C[C@H](C)[C@@H](CN(C)C)OCCCC[C@@H](C)O2 | inactive
42 | C[C@@H]1CN([C@H](C)CO)C(=O)c2cccc(NC(=O)Nc3ccc4c(c3)OCO4)c2O[C@H]1CN(C)S(=O)(=O)c1ccccc1 | inactive
43 | CNC[C@H]1OCCCC[C@@H](C)Oc2ccc(NC(=O)c3ccccc3)cc2C(=O)N([C@@H](C)CO)C[C@H]1C | inactive
44 | COc1cc(/C=C/C(=O)NCCc2ccc(O)cc2)ccc1O | inactive
45 | C[C@H](CO)N1C[C@H](C)[C@@H](CN(C)Cc2ccc(C(F)(F)F)cc2)Oc2ccc(NC(=O)CCN3CCOCC3)cc2C1=O | inactive
46 | COc1ccc(S(=O)(=O)N(C)C[C@@H]2Oc3ccc(NC(=O)CCC(F)(F)F)cc3C(=O)N([C@@H](C)CO)C[C@H]2C)cc1 | inactive

Row | Structure (SMILES) | outcome
47 | C[C@@H]1CN([C@@H](C)CO)C(=O)c2cc(NC(=O)C3CC3)ccc2O[C@H]1CN(C)C | inactive
48 | C=C(C(=O)O)C1CCC(CCC)OC1=O (centres undefined) | inactive
49 | O=C(CCCCCCC(=O)NOCc1ccccc1)NO | inactive
50 | Cc1noc(C)c1NC(=O)N(C)C[C@@H]1Oc2ccc(NC(=O)C3CC3)cc2C(=O)N([C@H](C)CO)C[C@@H]1C | inactive
51 | CC1=CCC(C(C)(C)O[C@@H]2O[C@H](COC(=O)c3cc(O)c(O)c(O)c3)[C@@H](O)[C@H](O)[C@H]2O)CC1 (some centres undefined) | inactive
52 | CN1CCN(C(=O)C2=C[C@@H](c3ccc(Br)cc3)C[C@@H](OCCCCO)O2)CC1 | inactive
53 | Cc1noc(C)c1S(=O)(=O)N(C)C[C@H]1Oc2c(NC(=O)c3cnccn3)cccc2C(=O)N([C@H](C)CO)C[C@H]1C | active
54 | Cc1noc(C)c1S(=O)(=O)Nc1ccc2c(c1)C(=O)N([C@H](C)CO)C[C@H](C)[C@H](CN(C)C(=O)CCC(F)(F)F)OCCCC[C@H](C)O2 | active
55 | Cc1scc(C(=O)NCCc2ccc(S(N)(=O)=O)cc2)c1-c1ccccc1 | inactive
56 | C[C@@H]1CCCCO[C@@H](CN(C)Cc2ccncc2)[C@@H](C)CN([C@@H](C)CO)C(=O)c2cc(N(C)C)ccc2O1 | inactive
57 | C[C@H]1CN([C@@H](C)CO)C(=O)c2cccc(NC(=O)Nc3ccc(C(F)(F)F)cc3)c2O[C@H]1CN(C)C(=O)NC1CCCCC1 | active
58 | Cc1ccc(Cn2ncc3c(N4CCN(CCOc5ccc(C)cc5)CC4)ncnc32)cc1 | inactive
59 | C[C@H]1CN([C@@H](C)CO)C(=O)c2cccc(NC(=O)c3cnccn3)c2O[C@H]1CN(C)S(=O)(=O)c1cn(C)cn1 | inactive
60 | CCOc1ccc(OCC(=O)Nc2cc(C)c(Cl)cc2OC)cc1 | inactive
61 | C[C@@H]1CN([C@H](C)CO)C(=O)Cc2cc(NC(=O)C3CC3)ccc2O[C@H]1CN(C)Cc1ccc2c(c1)OCO2 | inactive
62 | CCOc1ccc(NC(=O)C2CC(=O)n3c(nc4ccccc43)N2)cc1 (centres undefined) | inactive
63 | Cc1nn(-c2ccccc2)c(CC(C)(C)C(=O)O)c1C(=O)O | inactive
64 | COc1cc(O)c2c(=O)c(O[C@@H]3O[C@@H](CO)[C@H](O)[C@H]3O[C@@H]3O[C@@H](C)[C@H](O)[C@@H](O)[C@H]3O)c(-c3ccc(O)cc3)oc2c1 | inactive
65 | COc1ccc2ccccc2c1CNCc1ccccn1 | active
66 | Cc1noc(C)c1NC(=O)N(C)C[C@@H]1Oc2ccc(NC(=O)Nc3ccc4c(c3)OCO4)cc2C(=O)N([C@H](C)CO)C[C@H]1C | inactive
67 | C[C@H](CO)N1C[C@H](C)[C@H](CN(C)CC2CC2)Oc2ccc(NC(=O)c3ccncc3)cc2C1=O | inactive
68 | O=C(Nc1ccc(Cl)cc1C(=O)NCc1ccco1)c1ccco1 | inactive
69 | NC(=O)C1=C[C@H](c2csc3ccccc23)C[C@H](OCc2ccc(CO)cc2)O1 | inactive
